Screening results from PubChem BioAssay.
A selection: hits, their analogues and other compounds. The true share with any hit is near 10%.
JMJD2A Tudor inh: JMJD2A Tudor domain (human) inhibition; O75164; AlphaScreen JMJD2A-Tudor / H3K4me3 peptide binding; Potency, µM (top dose mostly 114 µM), for inactives: top-dose activity change, negative = inhibition, hits mostly inhibitors; 390,000 tested, 4.4% active; note: potency is the fitted concentration of half-maximal effect; % is set by controls: 0 for no effect and ±100 for the full control effect; nearly all actives have a fitted effect of over 50% in size
G9a inh: G9a (human) methyltransferase inhibition | 350,000 tested, 8.8% active | Q96KQ7 | G9a H3K9 monomethylation, AlphaScreen, 2 h | Potency, µM (top dose mostly 102 µM), for inactives: top-dose activity, negative = inhibition, most hits filed as inhibitors; note: potency is the fitted concentration of half-maximal effect; % is set by controls: 0 for no effect and ±100 for the full control effect; nearly all actives have a fitted effect of over 75% in size
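Step 1: enzyme (final 20 nM) with compound, 15 min RT. Step 2: substrate peptide 500 nM and SAM 20 uM, 2 h RT. Step 3: anti-H3K9me1 antibody and AlphaScreen beads, 10 min, then plate read.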
BAZ2B block: BAZ2B (human) inhibition; Potency, µM (series often up to 114 µM), for the others: at the top dose activity change, negative = inhibition, usual class: inhibitors; AID 504333; 360,000 tested, 4.4% active; Q9UIF8; AlphaScreen BAZ2B-H3K14Ac peptide displacement; note: potency is the fitted concentration of half-maximal effect; % is set by controls: 0 for no effect and ±100 for the full control effect; nearly all actives have a fitted effect of over 60% in size
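In this displacement format the biotinylated H3(5-23) peptide acetylated at Lys14 serves as ligand at 50 nM, with BAZ2B at 50 nM in PBS pH 7.4 containing 0.01% Tween-20. Donor and acceptor beads are 10 ug/mL final.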
CtBP-E1A blk: CtBP/E1A binding inhibition; 340,000 tested, 0.49% active; AlphaScreen GST-E1A/His-CtBP binding, 1536-well; active compounds read low; activity change, % (test concentration not listed); in the data active = activity change below about -65%; inconclusive = mostly about -30% to -63%; note: % is set by controls: 0 for no effect and ±100 for the full control effect
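In 5 uL wells, 23 nL compound meets equimolar GST-E1A and His-CtBP (5X stock 125 nM each) for 2 h, 37 °C. Beads (5X, 50 ug/mL) then 1 h, 37 °C, dark.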
HP1b binding inh: inhibitors of HP1-beta chromodomain binding to methylated histone tails; AID 540317; P83916; 390,000 tested, 0.56% active; AlphaScreen HP1-beta / biotin-H3K9me3 peptide binding; Potency, µM (highest dose often 114 µM), for inactives: at the top dose activity change, negative = inhibition, most hits filed as inhibitors; note: potency is the fitted concentration of half-maximal effect; nearly all actives have a fitted effect of over 70% in size
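AlphaScreen: HP1-beta (50 nM) preformed 30 min with biotin-H3(1-18)K9me3 peptide (50 nM) in PBS pH 7.4, 0.01% Tween-20. Compound added for 30 min at RT, then streptavidin donor/nickel chelate acceptor beads (10 ug/mL) for 30 min.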
Six1-Eya2 blk: blocks human Six1 binding to Eya2; AlphaScreen GST-Six1/His-Eya2 binding, biochemical; active compounds read low; activity change, % (concentration not given with the values); 360,000 tested, 0.56% active; in the data active = activity change below about -65%; inconclusive = mostly about -30% to -63%; note: % is set by controls: 0 for no effect and ±100 for the full control effect
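AlphaScreen with GST-Six1 and His-Eya2 (5X mix: 250 nM and 500 nM), glutathione donor and nickel acceptor beads; buffer 50 mM Tris pH 8.0, 300 mM NaCl, 1 mM TCEP; 1 h at 37 C in the dark.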
Active calls of the source: *; ? = inconclusive; nt = not tested or not shown; ! = not confirmed by another sample; [ ] = dose if it differs, or a comment. Unless noted, calls come from the whole dose curve; as a rule, active = well fitted inhibition curve with a large enough effect; inconclusive = small, poorly fitted or top-dose-only effect; inactive = no such curve, though single readings can be large or run the other way.

SMILES	JMJD2A Tudor inh	G9a inh	BAZ2B block	CtBP-E1A blk	HP1b binding inh	Six1-Eya2 blk
FC(F)(F)c1cnc(NNC(=S)Nc2ccccc2Cl)c(Cl)c1	-27%	40µM*	7%	-19	-19%	-21
Cc1ccc(C(=O)N2CCc3cc(CNC(=O)c4ccnn4C)ccc32)cc1	-21%	-1%[59 µM]	-10%	nt	22%	nt
Cc1ccc(S(=O)(=O)CCC(=O)Nc2sccc2C#N)cc1	0%	25µM*	9%	3	31%	-3
CC1(Oc2ccc3ccccc3c2)CCN(Cc2ccc(OC(F)(F)F)cc2)C1 (stereo not drawn)	nt	nt	nt	13	nt	6
Clc1cccc(N/N=C(\Cc2nc3ccccc3[nH]2)c2ccccc2)c1	?	25µM*	-29%	-4	2%	-9
O=C(c1cccs1)N1CCN(c2cccc(Cl)c2)CC1	1%	32%	-2%	-6	41%	-3
CCN(CC)c1ccc(C(NC(=O)C(C)C)c2ccc3cccnc3c2O)cc1 (stereo not drawn)	nt	nt	nt	?	nt	-72*
COc1ccc(S(=O)(=O)N2CCOCC2)cc1NC(=O)Cc1ccccc1Cl	11%	15%[59 µM]	2%	-13	35%	-1
CCN1CCN(c2csc3ccc(Cl)cc3c2=O)CC1	-14%	-27%[59 µM]	-6%	nt	32%[57 µM]	nt
COc1ccc(C2C3=C(N=C4SCC(=O)N42)c2ccccc2CC3)cc1 (stereo not drawn)	-35%	50µM*	12%	-6	1%	0
COc1ccc(C(C)NS(=O)(=O)Cc2ccccc2)cc1 (stereo not drawn)	-13%	50µM*	-9%	-2	20%	-10
S=c1[nH]nc(-c2cccnc2)n1/N=C/c1ccccc1	3.5µM*	4µM*	?	1	-19%	3
Cc1cc2oc(C(=O)N(Cc3ccc(N(C)C)cc3)CC3CCCO3)c(C)c2cc1Cl (stereo not drawn)	22µM*	14µM*	14µM*	nt	-21%	nt
O=C(Nc1ccc2oc(-c3ccncc3)nc2c1)c1ccc(F)cc1	?	82%	50µM*	1	143%	77
COc1cccc(NC(=O)C(OC(=O)c2cnc(C)cn2)c2ccccc2)c1 (stereo not drawn)	-19%	45µM*	7%	-1	4%	1
COc1ccc(-c2cc(C)no2)cc1S(=O)(=O)N1CC(=O)Nc2ccccc21	-13%	50µM*	-31%	0	18%	0
Cc1ccnc(NC(=O)Nc2cccc(F)c2)c1	0%	-7%[59 µM]	4%	4	16%	5
COc1ccc(C(=O)Nc2ccc(NC(=O)c3cccc(OC)c3)cn2)cc1	-5%	-2%	-4%	3	50%	-3
CN=c1nc(-c2ccccc2)n(-c2ccccc2)s1	22µM*	1.1µM*!	8.9µM*	1	7.1µM*	-4
N/C(=N\O)c1cn(Cc2ccccc2Cl)c2ccccc12	-20%	-7%	-31%	10	-2%	-1
COc1ccc(-c2nc3ccccc3nc2-c2ccc(OC)c(OC)c2)cc1OC	40%	20µM*	19%	nt	114%	8
Cc1cn2c(=O)cc(COc3ccc(NC(=O)COc4ccccc4)cc3)nc2s1	-9%	-1%[59 µM]	-21%	nt	34%	nt
CCCOc1ccc(CSC2=NCCN2)cc1[N+](=O)[O-]	11%	nt	-6%	6	39%	-1
Fc1ccc(-[n+]2nc(Nc3ccccc3)sc2-c2ccc(OCc3ccccc3)cc2)cc1	89µM*	nt	?	-1	12%	-10
NC(=O)CC(NC(=O)c1ccccc1)c1ccc(NCc2ccc(F)c(F)c2)c([N+](=O)[O-])c1 (stereo not drawn)	?	71µM*	?	-9	3%	-8
SMILES	JMJD2A Tudor inh	G9a inh	BAZ2B block	CtBP-E1A blk	HP1b binding inh	Six1-Eya2 blk
CCc1nc2c(OCC(=O)C(C)(C)C)cccn2c1N(C=O)Cc1ccc(OC)cc1	nt	nt	nt	-7	nt	-4
O=C(CCn1ccc2cc(S(=O)(=O)N3CCCC3)ccc21)NCc1ccccc1Br	5%	5%[59 µM]	-2%	nt	35%	nt
COc1cc(-c2nc(=S)[nH][nH]2)cc(OC)c1OC	3.5µM*	0.56µM*	50µM*	5	?	6
CCOC(=O)c1ccc(NC(=O)CCc2c(C)nc3cc(-c4ccc(OC)cc4OC)nn3c2C)cc1	-8%	5%[59 µM]	-2%	nt	55%	nt
O=c1/c(=C\c2cc([N+](=O)[O-])cc([N+](=O)[O-])c2O)sc2nc3ccccc3n12	20µM*	6.3µM*	50µM*	3	?	-19
COc1ccc(NC(=O)O/N=C2/CCCc3ccc(OC)cc32)cc1	14µM*	18%	-1%	-8	-13%	-5
COc1ccc(C(=O)NCCc2cc3ccc(C)c(C)c3[nH]c2=O)cc1OC	-10%	-29%	nt	3	20%	6
CC(=O)OCC1OC(Sc2cccc3cccnc23)C(OC(C)=O)C(OC(C)=O)C1OC(C)=O (stereo not drawn)	-9%	18%[59 µM]	7%	-85*	24%	-85*
COc1cccc2c1C(=O)c1c(O)c3c(c(O)c1C2=O)CC(O)(C(C)=O)CC3OC1CC(O)C(O)C(C)O1 (stereo not drawn)	?	nt	nt	-21	?	-19
CC(=O)c1ccccn1	-13%	20%[12.7 µM]	26%	4	26%	9
Cc1cc(C(=O)N2CCCC(N3CCN(c4cccc(C(F)(F)F)c4)CC3)C2)no1 (stereo not drawn)	-6%	17%	-23%	-5	17%	-6
Cc1ccccc1OCCn1cnc2c(N)ncnc21	-11%	-20%[59 µM]	-8%	-8	35%	7
CN(C)CCCN(C(=O)c1ccc(S(=O)(=O)N2CCc3ccccc3C2)cc1)c1nc2c(F)cccc2s1	-7%	-12%	-9%	-28	35%	-20
COc1cc(/C=C(\C#N)C(=O)Nc2cccc(C(=O)O)c2)ccc1OCc1ccc(F)cc1	-29%	?	-29%	-70*	26%	-14
CN(C)Cc1nc2c([nH]1)c(=O)n(C)c(=O)n2C	3.5µM*	?	-4%	2	24%	-5
COc1ccccc1C1CC(=O)Nc2cc3c(cc21)OCCO3 (stereo not drawn)	-30%	-36%[59 µM]	-32%	-3	-5%	-5
CN1CCN(C(c2ccc(F)cc2)c2ccc3cccnc3c2O)CC1 (stereo not drawn)	9%	nt	nt	nt	47%	-6
O=C(C1CCCCC1)N(CCN1CCN(c2ccccc2CO)CC1)c1ccccn1	nt	13%[59 µM]	nt	nt	nt	nt
